Data taken from PubChem BioAssay AID743395 (Broad Institute, 2014).
Screen size: about 1,200 compounds; about 480 (40%) were called active. How the calls were made is not given here. The set was probably picked from earlier hits. The list is a sample of the results. Measured potencies and affinities stand elsewhere.

Assay: HepG2 cell cytotoxicity, dose response, cytotoxicity control, CellTiter-Glo luminescence, cherry-pick, set 2 (AID 743395);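 further: 0% = neutral control wells and -100% = positive control wells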
Details: HepG2 viability, CellTiter-Glo ATP luminescence, 72 h; series mostly up to 26 µM; activity change, negative = cytotoxicity: at the top concentration

SMILES | activity change, negative = cytotoxicity
COc1ccc(C#Cc2ccc3c(c2)O[C@H](CN(C)C(=O)Nc2cccc(OC)c2)[C@H](C)CN([C@H](C)CO)S3(=O)=O)cc1 | -1.04% [at 23.5 µM] (inactive)
COc1ccc(CNCC(=O)Nc2ccccc2-n2cccc2)cc1 | -13.8% (inactive)
COc1ccc(NC(=O)C(=O)c2cn(CC(=O)N3CCCC3)c3ccccc23)cc1OC | -33.5% (inactive)
CCCCNC(=O)c1onc(CSc2ccccc2C)c1C(=O)O | -8.72% (inactive)
COc1cccc(C2=CC(c3ccccc3)n3nnnc3N2)c1 (stereo unspecified) | -18.3% (inactive)
CCOc1cc(N2CCOCC2)c(OCC)cc1NC(=O)CN1C(=O)NC2(CCCCC2)C1=O | -3.62% (inactive)
COCCCN=C1NN=C(c2cc(C)n(Cc3ccccc3Cl)c2C)CS1 | -14.4% (inactive)
C[C@H]1CNC(=O)c2c(C(=O)Nc3ccc(CNC(=O)OC(C)(C)C)cc3)ncn21 | -3.46% (inactive)
CC(=O)N(C)C[C@@H]1Oc2cc(C#Cc3ccc(F)cc3)ccc2S(=O)(=O)N([C@H](C)CO)C[C@@H]1C | -8.91% (inactive)
C[C@H](CO)N1C[C@H](C)[C@H](CN(C)C(=O)NC2CCCCC2)Oc2cc(C#Cc3ccc(F)cc3)ccc2S1(=O)=O | -7.21% (inactive)
C[C@H](CO)N1C[C@H](C)[C@H](CN(C)C(=O)NC2CCCC2)Oc2cc(C#Cc3ccc(F)cc3)ccc2S1(=O)=O | -13.8% (inactive)
C[C@H]1CN([C@@H](C)CO)S(=O)(=O)c2ccc(C#Cc3cccc(F)c3)cc2O[C@H]1CN(C)C(=O)NC1CCCCC1 | -26.2% (inactive)
C[C@H](CO)N1C[C@H](C)[C@@H](CN(C)C(=O)NC2CCCCC2)Oc2cc(C#Cc3ccc(F)cc3)ccc2S1(=O)=O | 15.3% (inactive)
C[C@@H]1CN([C@H](C)CO)S(=O)(=O)c2ccc(C#Cc3cccc(F)c3)cc2O[C@@H]1CN(C)C(=O)NC1CCCCC1 | -27.1% (inactive)
Cc1cccc2c(N=Nc3ccc(S(=O)(=O)Nc4ccc(Cl)cc4)cc3[N+](=O)[O-])c(O)[nH]c12 | 1.24% (inactive)
Cc1ccc(-c2nc(CSCC(=O)Nc3cc(C)on3)c(C)o2)cc1 | -3.4% (inactive)
COc1ccc(C#Cc2ccc3c(c2)O[C@@H](CN(C)C(=O)Nc2cccc(OC)c2)[C@H](C)CN([C@H](C)CO)S3(=O)=O)cc1 | -6.6% (inactive)
CO[C@@H]1CN(C)C(=O)c2cc(NC(=O)Nc3c(C)noc3C)ccc2OC[C@@H](C)N(C)C[C@@H]1C | 4.2% (inactive)
Cc1ccc(S(=O)(=O)NCc2ccccc2)cc1C(=O)N1CC(C)CC(C)C1 (stereo unspecified) | -7.82% (inactive)
Cc1cccc(OCCNC(=O)c2ccc(Cl)c(S(=O)(=O)NCc3cccnc3)c2)c1 | -31.4% (inactive)
N=c1sccn1CC(=O)Nc1ccc(S(N)(=O)=O)cc1 | -16.8% (inactive)
COC(=O)C[C@@H]1CC[C@@H]2[C@H](COc3ccc(NC(=O)c4ccc(C(F)(F)F)cc4)cc3C(=O)N2C)O1 | -19.6% (inactive)
O=C(CN(Cc1ccccc1)S(=O)(=O)c1ccc(F)cc1)NCc1cccnc1 | -16.4% (inactive)

SMILES | activity change, negative = cytotoxicity
NS(=O)(=O)c1ccc(CNc2ccc3ccccc3n2)cc1 | 1.62% (inactive)
COC(=O)c1ccsc1NC(=O)c1ccccc1 | -17.6% (inactive)
CCN(C(=O)COC(=O)c1cc(-c2ccccc2)nc2c1c(C)nn2-c1ccc(C)cc1)C1CCS(=O)(=O)C1 (stereo unspecified) | -8.63% (inactive)
CC(C)c1ccc(CN2CCN(S(=O)(=O)c3ccc(Cl)s3)CC2)cc1 | -4.24% (inactive)
Cc1cc(C)cc(C(=O)NCC(=O)OCc2cc([N+](=O)[O-])cc3c2OCOC3)c1 | 17% (inactive)
CCN(CC)C(=S)SSC(=S)N(CC)CC | -4.43% (inactive)
Cc1cc2c(cc(C(=O)OC(C)C(=O)NCc3ccc(F)cc3)n2C)o1 (stereo unspecified) | -0.125% (inactive)
CCN(CC)CCn1c2c(c(SCC(=O)Nc3ccc(F)c(F)c3)nc1=O)CCC2 | -13% (inactive)
COc1cc(C(=O)OCCc2cc3ccccc3c(=O)o2)cc(OC)c1OC | -16.8% (inactive)
O=C1c2ccccc2C(=O)N1Cc1cnc(N2CCN(c3ccccc3)CC2)s1 | -32% (inactive)
CCOC(=O)c1cnc(COc2ccc(OC)cc2)[nH]c1=O | -2% (inactive)
S=C(NCCc1ccccc1)Nc1nccs1 | -14.8% (inactive)
COc1ccc(NS(=O)(=O)c2cc(NC(=O)Cc3c(F)cccc3Cl)ccc2OC)cc1 | -10.6% (inactive)
O=S(=O)(c1ccc(Br)cc1)N1CCCc2ccccc21 | 4.64% (inactive)
CC1CN(S(=O)(=O)c2ccc(C(=O)N3CCc4ccccc43)cc2)CC(C)O1 (stereo unspecified) | 5.35% (inactive)
C[C@H](CO)N1C[C@H](C)[C@H](CN(C)C(=O)c2ccc3c(c2)OCO3)Oc2cc(C#Cc3ccccc3F)ccc2S1(=O)=O | 62.9% (inactive)
COc1ccc(C)cc1NC(=O)C(OC(=O)c1ccc(Cl)c(S(=O)(=O)N(C)c2ccccc2)c1)c1ccccc1 (stereo unspecified) | 6.28% (inactive)
O=c1c(O)c(-c2cccs2)oc2ccc(Cl)cc12 | -32.4% (inactive)
O=C(NCCCN1CCCC1=O)c1cc(S(=O)(=O)N2CCOCC2)c(Cl)cc1Cl | 1.04% (inactive)
CC(C)Oc1ccc(S(=O)(=O)N2CCOCC2)cc1NC(=O)CCCSc1ccccc1 | 7.1% (inactive)
c1ccc2c(c1)N1CCCN=C1N2CCN1CCCCC1 | -12.9% (inactive)
COc1ccc(NC(=O)N(C)C[C@@H]2Oc3cc(C#CCC(C)C)ccc3S(=O)(=O)N([C@H](C)CO)C[C@@H]2C)cc1 | 7.43% (inactive)
Cc1ccc(S(=O)(=O)N2CCOCC2)cc1NC(=O)CSc1nnc(COc2ccccc2F)n1N | -0.298% (inactive)

SMILES | activity change, negative = cytotoxicity
O=C(NCC(c1cccs1)N1CCOCC1)c1ccc(OCc2ccccc2)cc1 (stereo unspecified) | 12.2% (inactive)
CCOC(=O)[C@H](CCc1ccccc1)N[C@@H](C)C(=O)N1[C@H](C(=O)O)C[C@@H]2CCC[C@@H]21 | -17.6% (inactive)
CCOc1ccc(NS(=O)(=O)c2cc(NC(=O)CCNC(=O)c3ccco3)ccc2OC)cc1 | -23.6% (inactive)
CC(=O)OCC(=O)NCCCOc1cccc(CN2CCCCC2)c1 | -9.23% (inactive)
Cc1c(C)c2c(OCC(=O)N3CCC(O)CC3)cc3c(c2oc1=O)CCC(C)(C)O3 | -0.002% (inactive)
CN(Cc1cccs1)C(=O)c1cccc(S(=O)(=O)N2CCCCCC2)c1 | -15.8% (inactive)
CCOc1ccc(C(=O)N[C@H](C(=O)Nc2cccc(S(=O)(=O)N3CCCCC3)c2)C(C)C)cc1 | 34.1% (inactive)
COC(CNC(=O)[C@H](Cc1ccccc1)N1Cc2ccccc2C1=O)OC | 1.08% (inactive)
CC(C(=O)O)N(C(=O)c1ccccc1)c1ccc(F)cc1 (stereo unspecified) | -6.57% (inactive)
O=C(NCCC1CCCCN1S(=O)(=O)c1cccs1)C(=O)Nc1ccc(F)cc1F (stereo unspecified) | -11.5% (inactive)
COc1ccc(NC(=O)C2CCCN2C(=O)Nc2cccc(F)c2)cc1 (stereo unspecified) | -4.96% (inactive)
Cc1ccc(OCC(=O)Nc2ccc(CN3CCCCC3)cc2)c(C)c1 | -4.73% (inactive)
CCN(CC)C1=CC2=CC(=C(C#N)C#N)CCC2CC1 (stereo unspecified) | 2.84% (inactive)
N#CC(C#N)=C1C=C2C=C(N3CCOCC3)CCC2CC1 (stereo unspecified) | -4.57% (inactive)
C#C[C@]1(O)CC[C@H]2[C@@H]3CCc4cc(OC)ccc4[C@H]3CC[C@@]21C | -1.22% (inactive)
CC12CCC3c4ccc(O)cc4CCC3C1CCC2=O (stereo unspecified) | -5.95% (inactive)
COc1cccc(C#Cc2ccc3c(c2)O[C@@H](CN(C)C(=O)c2ccccn2)[C@H](C)CN([C@@H](C)CO)S3(=O)=O)c1 | 11.2% (inactive)
O=C(O)COC(=O)Cc1ccccc1Nc1c(Cl)cccc1Cl | -6.65% (inactive)
Cc1ccc(C(=O)Nc2cccc(C(F)(F)F)c2)cc1Nc1cnccn1 | 2.75% (inactive)
CC(=O)c1cc(NC(=O)c2cccc(C(F)(F)F)c2)c(=O)oc1C | 1.46% (inactive)
COCCNc1nc(Nc2ccc(C)cc2C)c2sccc2n1 | -3.94% (inactive)
Cn1cccc1C(=O)OCC(=O)NCc1ccc2c(c1)OCO2 | -11.8% (inactive)
CC(C)(C)C(=O)Nc1ccc(S(=O)(=O)NC2=NCCCCC2)cc1 | -0.044% (inactive)

SMILES | activity change, negative = cytotoxicity
CC(=O)NS(=O)(=O)c1ccc(NC(=O)CSc2ccc(Cl)cc2)cc1 | -2% (inactive)
Cc1ccc(S(=O)(=O)Nc2cc(C)cc(CCNC=O)c2C)cc1 | 4.38% (inactive)
Cc1cc(O)cc2c1C1CCC3(C)C(=O)CCC3C1C=C2 (stereo unspecified) | 8.57% (inactive)
COc1ccc(-c2oc3ccc(-c4cc(OC)c(OC)c(OC)c4)cc3c2C#Cc2ccccn2)cc1 | -5.9% (inactive)
COc1ccc(CCn2c(NN=C(C)C)nc3c2c(=O)[nH]c(=O)n3C)cc1 | -1.37% (inactive)
CCCCNC(=O)CSc1nc2ccc(C)cc2[nH]1 | 4.44% (inactive)
COC(=O)c1ccc(C(=O)NC2CCCc3c2cnn3-c2cc(F)cc(F)c2)nc1 (stereo unspecified) | -22.1% (inactive)
COC(=O)C1=CN(c2ccc3c(c2)OCO3)C(N)=C(C#N)C1c1cccc(F)c1 (stereo unspecified) | -9.02% (inactive)
COc1cccc(NC(=O)c2cnc(SCC(=O)NCc3ccc4c(c3)OCO4)n(C)c2=O)c1 | -13.8% (inactive)
O=C(Nc1ccccc1)N1C[C@H]2[C@@H](c3ccccc31)[C@H](CO)N2C(=O)c1ccccn1 | -1.86% (inactive)
OC[C@@H]1[C@@H](c2ccc(C#CC3(O)CCCC3)cc2)[C@H]2CN(Cc3ccccc3F)CCCCN12 | -24.4% (inactive)
O=C(Nc1ccc(F)cc1)N1CCCCN2[C@H](C1)[C@H](c1ccc(-c3cccc(F)c3)cc1)[C@@H]2CO | -14.1% (inactive)
C/C=C/c1ccc([C@@H]2[C@H](CO)N3CCCCN(S(=O)(=O)c4ccccc4)C[C@@H]23)cc1 | 9.51% (inactive)
CCOc1ccc(NC(=O)CN(c2ccc([N+](=O)[O-])cc2)S(=O)(=O)c2ccccc2)cc1 | -26% (inactive)
Cc1ccc(NC(=O)Cc2nc(-c3c[nH]c(C(=O)N4CCCC4)c3)cs2)c(C)c1 | -12.1% (inactive)
OC[C@H]1[C@H](c2ccc(C#CC3(O)CCCC3)cc2)[C@H]2CN(Cc3ccccc3F)CCCCN21 | -17.8% (inactive)
O=S(=O)(Cc1ccccc1)N1CCCCN2[C@H](C1)[C@@H](c1ccc(C#Cc3ccccc3)cc1)[C@@H]2CO | -21.4% (inactive)
COc1ccc(C#Cc2ccc([C@H]3[C@H]4CN(C(=O)c5ccncc5)CCCCN4[C@H]3CO)cc2)cc1 | -22.7% (inactive)
C[C@]12C=CC(=O)C=C1CC[C@@H]1C2[C@@H](O)C[C@@]2(C)C1CC[C@]2(O)C(=O)COC(=O)CCC(=O)O (stereo partly specified) | -0.286% (inactive)
Nc1nn(-c2ccccc2)c(N)c1N=Nc1cccc(F)c1 | -13.9% (inactive)
CCN(C(=O)COc1ccc2ccc(=O)oc2c1)C1CCCCC1 | -7.77% (inactive)
CC(C)Nc1nc(Nc2ccc(Cl)cc2F)c2sccc2n1 | -18% (inactive)
